# Measurements reported in publication PMC11062922 (Nature Chemical Biology, 2023).
# Like-named read-outs stand apart in the source and are kept apart here.
# Tests used:
# Parameters in all cases: species or system human, MV4-11 + K-562 + COLO205 + SK-N-BE2 + OVCAR-8
# [1] = tested on: DDR1; conditions: read-out: apparent Kd, n = 1
# [2] = tested on: DDR2; conditions: read-out: apparent Kd, n = 1
# [3] = tested on: FLT3; conditions: read-out: apparent Kd; compound concentrations:100 nM and 1000 nM (sheet 'Samples'); n = 1
# [4] = tested on: MAP2K1; conditions: read-out: apparent Kd; compound concentrations:100 nM and 1000 nM (sheet 'Samples'); n = 1
# [5] = tested on: NQO1; conditions: read-out: apparent Kd; compound concentrations:100 nM and 1000 nM (sheet 'Samples'); n = 1
# [6] = tested on: PIK3C3; conditions: read-out: apparent Kd; compound concentrations:100 nM and 1000 nM (sheet 'Samples'); n = 1
# [7] = tested on: PIK3CD; conditions: read-out: apparent Kd; compound concentrations:100 nM and 1000 nM (sheet 'Samples'); n = 1
# [8] = tested on: RIOK2; conditions: read-out: apparent Kd; compound concentrations:100 nM and 1000 nM (sheet 'Samples'); n = 1
# [9] = tested on: SMC4; conditions: read-out: apparent Kd; compound concentrations:100 nM and 1000 nM (sheet 'Samples'); n = 1
# [10] = tested on: CSNK2A2; conditions: read-out: apparent Kd; compound concentrations: 100 nM and 1000 nM (sheet 'Samples'), CATDS: 0.17401411869460601; n = 1
# [11] = tested on: T1, DJA1; conditions: read-out: apparent Kd, compound concentrations: 100 nM and 1000 nM (sheet 'Samples'), n = 1
# T1 construct: gene DNAJA1
# [12] = tested on: FLT4; conditions: read-out: apparent Kd, compound concentrations: 100 nM and 1000 nM (sheet 'Samples'), n = 1
# [13] = tested on: NQO2; conditions: read-out: apparent Kd; compound concentrations: 100 nM and 1000 nM (sheet 'Samples'), CATDS: 0.17633941136765999; n = 1
# [14] = tested on: DCTPP1; conditions: read-out: apparent Kd, n = 1
# [15] = tested on: GSK3A; conditions: read-out: apparent Kd; compound concentrations: 100 nM and 1000 nM (sheet 'Samples'), CATDS: 0.120025904024986; n = 1
# [16] = tested on: GSK3B; conditions: read-out: apparent Kd; compound concentrations: 100 nM and 1000 nM (sheet 'Samples'), CATDS: 0.13279399425104901; n = 1
# [17] = tested on: PRKCA; conditions: read-out: apparent Kd; compound concentrations: 100 nM and 1000 nM (sheet 'Samples'), CATDS: 0.251821387342202; n = 1
# [18] = tested on: PRKCB; conditions: read-out: apparent Kd; compound concentrations: 100 nM and 1000 nM (sheet 'Samples'), CATDS: 0.103783943133635; n = 1
# [19] = tested on: PRKCD; conditions: read-out: apparent Kd; compound concentrations: 100 nM and 1000 nM (sheet 'Samples'), CATDS: 0.10441574318923801; n = 1
# [20] = tested on: PRKCQ; conditions: read-out: apparent Kd; compound concentrations: 100 nM and 1000 nM (sheet 'Samples'), CATDS: 8.12008674931885E-2; n = 1
# [21] = tested on: RPS6KA6; conditions: read-out: apparent Kd; compound concentrations: 100 nM and 1000 nM (sheet 'Samples'), CATDS: 0.17427412228003; n = 1
# [22] = tested on: JAK2; conditions: read-out: apparent Kd; compound concentrations:100 nM and 1000 nM (sheet 'Samples'); n = 1
# [23] = tested on: MAPK14; conditions: read-out: apparent Kd; compound concentrations:100 nM and 1000 nM (sheet 'Samples'); n = 1
# [24] = tested on: MAPK8; conditions: read-out: apparent Kd; compound concentrations:100 nM and 1000 nM (sheet 'Samples'); n = 1
# [25] = tested on: MAPK9; conditions: read-out: apparent Kd; compound concentrations:100 nM and 1000 nM (sheet 'Samples'); n = 1
# [26] = tested on: MAPKAPK2; conditions: read-out: apparent Kd; compound concentrations:100 nM and 1000 nM (sheet 'Samples'); n = 1
# [27] = tested on: NLK; conditions: read-out: apparent Kd; compound concentrations:100 nM and 1000 nM (sheet 'Samples'); n = 1
# [28] = tested on: PIP4K2C; conditions: read-out: apparent Kd; compound concentrations:100 nM and 1000 nM (sheet 'Samples'); n = 1
# [29] = tested on: PDGFRB; conditions: read-out: apparent Kd; compound concentrations: 100 nM and 1000 nM (sheet 'Samples'), CATDS: 0.14329981050248; n = 1
# [30] = tested on: RET; conditions: read-out: apparent Kd; compound concentrations: 100 nM and 1000 nM (sheet 'Samples'), CATDS: 0.185315990587263; n = 1
# [31] = tested on: MAPK6; conditions: read-out: apparent Kd; compound concentrations:100 nM and 1000 nM (sheet 'Samples'); n = 1
# [32] = tested on: NTRK1; conditions: read-out: apparent Kd; compound concentrations:100 nM and 1000 nM (sheet 'Samples'); n = 1
# [33] = tested on: NUAK1; conditions: read-out: apparent Kd; compound concentrations:100 nM and 1000 nM (sheet 'Samples'); n = 1
# [34] = tested on: PHKG2; conditions: read-out: apparent Kd, n = 1
# [35] = tested on: PRKD2; conditions: read-out: apparent Kd; compound concentrations:100 nM and 1000 nM (sheet 'Samples'); n = 1
# [36] = tested on: PIK3CG; conditions: read-out: apparent Kd; compound concentrations: 100 nM and 1000 nM (sheet 'Samples'), CATDS: 0.403949586222208; n = 1
# [37] = compound concentrations:100 nM and 1000 nM (sheet 'Samples')
compound,measurement,setting,value
COC(=O)Nc1nc2ccc(Oc3ccc(CC(=O)Nc4cc(C(F)(F)F)ccc4F)cc3)cc2[nH]1 [GW680903X],potency estimated from few doses,[1]; [37],257 nM
same,potency estimated from few doses,[2]; [37],404 nM
same,potency estimated from few doses,[3],713 nM
same,potency estimated from few doses,[4],2320 nM
same,potency estimated from few doses,[5],2020 nM
same,potency estimated from few doses,[6],1510 nM
same,potency estimated from few doses,[7],104 nM
same,potency estimated from few doses,[8],1760 nM
same,potency estimated from few doses,[9],1910 nM
CCS(=O)(=O)c1ccc(OC)c(Nc2ncc(-c3ccc(F)cc3)o2)c1.Cl [GW591947A],potency estimated from few doses,[10],1860 nM
same,potency estimated from few doses,[11]; CATDS: 0.455945316982168,131 nM
same,potency estimated from few doses,[12]; CATDS: 0.41854797783311298,152 nM
same,potency estimated from few doses,[13],1750 nM
Cn1cc(C2=C(c3cn(CCCCN)c4ccccc34)C(=O)NC2=O)c2ccccc21 [RO0317888-000],potency estimated from few doses,"[14]; compound concentrations: 100 nM and 1000 nM (sheet 'Samples'), CATDS: 8.2242786873404694E-2",1870 nM
same,potency estimated from few doses,[11]; CATDS: 8.5163737412021906E-2,1670 nM
same,potency estimated from few doses,[15],700 nM
same,potency estimated from few doses,[16],570 nM
same,potency estimated from few doses,[17],200 nM
same,potency estimated from few doses,[18],970 nM
same,potency estimated from few doses,[19],956 nM
same,potency estimated from few doses,[20],1960 nM
same,potency estimated from few doses,[21],351 nM
Cl.Cn1c(=O)c(Oc2ccc(F)cc2F)cc2cnc(NC3CCS(=O)(=O)CC3)nc21 [RO3308271-001],potency estimated from few doses,[14]; [37],1310 nM
same,potency estimated from few doses,[22],494 nM
same,potency estimated from few doses,[23],16.5 nM
same,potency estimated from few doses,[24],922 nM
same,potency estimated from few doses,[25],212 nM
same,potency estimated from few doses,[26],13.3 nM
same,potency estimated from few doses,[27],1220 nM
same,potency estimated from few doses,[28],1310 nM
Cc1c2ccc(N(C)c3ccnc(Nc4cccc(S(N)(=O)=O)c4)n3)cc2nn1C.Cl [GW771127A],potency estimated from few doses,"[1]; compound concentrations: 100 nM and 1000 nM (sheet 'Samples'), CATDS: 0.23686059185109401",397 nM
same,potency estimated from few doses,"[2]; compound concentrations: 100 nM and 1000 nM (sheet 'Samples'), CATDS: 0.144406437385246",1670 nM
same,potency estimated from few doses,[12]; CATDS: 0.67629550242263303,51.7 nM
same,potency estimated from few doses,[29],1720 nM
same,potency estimated from few doses,[30],746 nM
NCC1CNC(=O)c2cc3ccc(C(=O)Nc4cccnc4)cc3n2C1 (stereo not drawn) [BI00614644],potency estimated from few doses,[14]; [37],1830 nM
same,potency estimated from few doses,[23],1320 nM
same,potency estimated from few doses,[31],1330 nM
same,potency estimated from few doses,[32],1520 nM
same,potency estimated from few doses,[33],1090 nM
same,potency estimated from few doses,[34]; [37],1110 nM
same,potency estimated from few doses,[35],950 nM
O=[N+]([O-])c1ccc2c(c1)C(c1ccccc1Cl)=Nc1c[nH]nc1N2 [RO0117162-000],potency estimated from few doses,"[14]; compound concentrations: 100 nM and 1000 nM (sheet 'Samples'), CATDS: 0.34611685739606901",1450 nM
same,potency estimated from few doses,"[34]; compound concentrations: 100 nM and 1000 nM (sheet 'Samples'), CATDS: 0.27508455171149998",2440 nM
same,potency estimated from few doses,[36],1090 nM
